An excerpt weighted towards active compounds, which were near 3.4% of everything screened.
PAFAH1B2 FP inh: PAFAH1B2 (human) inhibition; P68402; recombinant PAFAH1B2, FP-rhodamine activity probe, fluorescence polarization; inhibition, % at 3.39 µM; 340,000 tested, 1.2% active; AID 492953;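 active means inhibition above the mean of all tested compounds plus 3 SD, cut at about 24% in these data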;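 further: 0% = enzyme with DMSO and 100% = wells lacking PAFAH1B2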
PAFAH1B3 inh: inhibitors of human PAFAH1B3. Q15102. inhibition, % at 3.39 µM. 340,000 tested, 0.28% active. recombinant PAFAH1B3, FP-rhodamine probe, fluorescence polarization. AID 492972;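 active means inhibition above the screen-wide average of all tested compounds plus 3 SD, cut at about 25% in these data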;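 further: 0% = enzyme with DMSO only and 100% = wells lacking PAFAH1B3 protein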
Target sequence (Q15102 whole entry, looked up): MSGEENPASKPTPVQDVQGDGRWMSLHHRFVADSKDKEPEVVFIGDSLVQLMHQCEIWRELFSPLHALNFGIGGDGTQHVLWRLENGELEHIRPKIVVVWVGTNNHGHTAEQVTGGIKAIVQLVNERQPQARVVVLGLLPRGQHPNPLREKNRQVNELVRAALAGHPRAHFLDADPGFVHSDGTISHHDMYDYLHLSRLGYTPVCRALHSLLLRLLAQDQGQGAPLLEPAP
PAFAH2 FP inh: inhibitors of human PAFAH2; Q99487; recombinant PAFAH2, FP-rhodamine activity probe, fluorescence polarization; inhibition, % at 3.39 µM; 340,000 tested, 0.99% active;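 active means inhibition above the mean over all tested compounds plus 3 SD, cut at about 30% in these data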;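 further: inhibitors block probe labeling of enzyme so polarization drops; 0% = enzyme with DMSO and 100% = wells lacking PAFAH2 protein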
pPAFAH FP inh: inhibitors of human plasma PAF acetylhydrolase (pPAFAH); inhibition, % at 3.39 µM; AID 463082; Q13093; 330,000 tested, 1.5% active; recombinant pPAFAH, FP-rhodamine probe fluorescence polarization;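 active means inhibition above the mean inhibition across the screen plus 3 SD, cut at about 25% in these data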;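 further: inhibitors block binding of the rhodamine activity-based probe so polarization drops; 0% = enzyme with DMSO and 100% = wells lacking pPAFAH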
PP5 inh: inhibitors of human protein phosphatase 5 (PP5); P53041; purified PP5c, OMFP substrate fluorescence; inhibition, % at 6.7 µM; 320,000 tested, 0.18% active; AID 1987;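 active means inhibition above the campaign's mean inhibition across all tested compounds plus 3 SD, cut at about 9.5% in these data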;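 further: 0% = DMSO only and 100% = 100 µM cantharidin control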
PP1 counter: blocks human PP1-alpha phosphatase, a PP5 counter-screen; inhibition, % at 6.7 µM; 320,000 tested, 0.9% active; purified PP1alpha, OMFP fluorescence;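 active means inhibition above the mean inhibition of all tested compounds plus 3 SD, computed separately for each screening campaign, cut at about 15% in these data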
pPAFAH confirm: confirmation of human plasma PAF acetylhydrolase (pPAFAH) inhibitors; inhibition, % at 3.39 µM; recombinant pPAFAH, FP-Rh probe fluorescence polarization; 2,300 tested, 72% active; shares compounds with pPAFAH FP inh;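 active means mean inhibition of the triplicate above the hit cutoff set for the earlier primary screen, cut at about 25% in these data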;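 further: 0% = enzyme with DMSO and 100% = wells lacking pPAFAH enzyme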
* marks the source's active call; other numbers are inactive results; / = not tested or not shown.

SMILES	PAFAH1B2 FP inh	PAFAH1B3 inh	PAFAH2 FP inh	pPAFAH FP inh	PP5 inh	PP1 counter	pPAFAH confirm
Cc1cc(C)nc(N/N=C/C2=C(N3CCOCC3)C(=C\c3ccc(Cl)cc3)/CC2)n1	5	8	11	62*	2	2	98*
O=C(N/N=C/c1ccc(O)c(O)c1)c1ccc(CSc2cccc3cccnc23)cc1	10	17	24	69*	5	4	86*
CCc1cc2c(=O)[nH]c(-c3ccncc3)nc2s1	5	-3	-4	-1	-2	-2	/
Cc1ccc(NC(=O)CN2C(=O)S/C(=C\c3ccc(OCC(=O)O)c(Br)c3)C2=O)cc1	2	0	-4	2	1	3	/
O=C(Cc1ccc2c(c1)OCCO2)Nc1cc(C(F)(F)F)ccc1N1CCOCC1	4	7	2	/	/	/	/
Oc1c(Br)cc(/C=N/Nc2ccc(Cl)nn2)cc1Br	16	28*	33*	52*	1	2	58*
CC(=O)Nc1cc([N+](=O)[O-])ccc1OCc1ccccc1	1	7	1	/	/	/	/
CC(=O)N1c2ccc(S(=O)(=O)N3CCC(C(=O)NCCc4ccc(Cl)cc4)CC3)cc2CC1C (stereo unspecified)	20	4	12	8	1	-5	/
CCOCCCNC(=O)c1ccc(N2CCCC2)c(NS(=O)(=O)c2ccc(C)cc2)c1	4	3	3	52*	0	4	3
Fc1ccc(-[n+]2nc(Nc3ccccc3)sc2-c2c(Cl)cccc2Cl)cc1	1	5	9	51*	-5	13	22
Cc1ccc(C(=O)O)cc1N1C(=O)c2cccc3c([N+](=O)[O-])ccc(c23)C1=O	15	41*	36*	36*	1	-1	9
O=C(O)CCCN1C(=O)/C(=C/C=C/c2ccco2)SC1=S	6	12	32*	61*	2	24*	18
COc1ccc(CN2CC(C(=O)N3CC(C)CC(C)C3)CC2=O)cc1 (stereo unspecified)	-2	-6	1	4	2	-4	/
CCC(C)N(C(=O)COC(=O)c1cc([N+](=O)[O-])ccc1N1CCOCC1)C1CCS(=O)(=O)C1 (stereo unspecified)	5	2	1	40*	-1	-2	1
N=C1SC(c2ccccc2)C(=O)N1c1ncc(Cc2ccccc2Cl)s1 (stereo unspecified)	13	0	25	58*	-1	16*	71*
O=C(O)Cc1ccc(N=Nc2c(O)c(C(=O)O)cc3ccccc23)cc1	4	8	24	67*	0	15	34*
O=C(c1cc2cc(F)ccc2[nH]1)N1CCN(C(=O)c2ccco2)CC1	2	3	-1	6	-2	-7	/
CC1CC(C)CN(CCCNC(=O)c2ccc3c(c2)NC(=O)CS3)C1 (stereo unspecified)	3	2	1	0	0	3	/
CCCOC(=O)c1cc(-c2ccc(/C=C3/C(=O)N(C)C(=O)C(C#N)=C3C)o2)ccc1Cl	7	7	11	58*	8	-2	26*
CCOC(=O)c1c(-c2ccc(C)c(C)c2)csc1NC(=O)C1CC=CCC1C(=O)O (stereo unspecified)	2	-3	18	41*	5	10	39*
Cc1cc(O)c2c(c1O)C(=O)[C@]13C(=C2O)C(=O)[C@@H]2[C@@H](O)[C@H]1[C@@H]1[C@H](O)[C@H]3C(=O)C3=C(O)c4c(O)cc(C)c(O)c4C(=O)[C@]312	22	37*	43*	54*	/	/	23
COc1ccc(CC(=O)OCN2C(=O)c3ccccc3C2=O)cc1OC	0	9	4	0	0	0	/
CC(OC(=O)C1CCN(c2ccc(C(F)(F)F)cn2)CC1)C(=O)Nc1cccc([N+](=O)[O-])c1 (stereo unspecified)	3	3	1	2	8	5	/
O=C(COC(=O)C1CCC1)Nc1ccc(OC(F)F)cc1	4	-3	16	-1	2	-5	/
N#CC1=C(N)Oc2n[nH]c(-c3cccs3)c2C1c1ccsc1 (stereo unspecified)	10	8	10	38*	-3	-4	6
CCn1nc2cc(C(=O)NCCc3cccs3)ccc2c1OC	1	6	6	50*	-2	0	2
Clc1ccc(CNc2ccc(CNc3ncn[nH]3)cc2)c(Cl)c1	8	6	1	37*	1	-2	20
COc1cc(/C=N/Nc2nc3ccccc3s2)cc([N+](=O)[O-])c1O	14	9	24	43*	0	5	47*
Cc1ccc(C(C)C)c(OCc2ccc(C(=O)N/N=C/c3ccc(O)c(O)c3)cc2)c1	-1	34*	14	61*	7	4	84*

Screens (PubChem)
